Measurements as given in article PMC7862700, “An all-to-all approach to the identification of sequence-specific readers for epigenetic DNA modifications on cytosine”.

How the values were obtained:
Assay in all cases: DAPPL (digital affinity profiling via proximity ligation, sequencing); 10 mM Tris-HCl pH 7.5, 50 mM NaCl, 1 mM DTT, 4% glycerol, room temperature, 30 min; GST-TFs on glutathione beads, 16-mer random dsDNA library, 0.1% formaldehyde crosslink after washing; high values mean tight binding
FLI1 = biological target: T1, FLI1 (Homo sapiens, UniProt Q01543 1-452); details: protein: recombinant; tags: N-terminal GST; dsDNA, one strand shown
T1 sequence: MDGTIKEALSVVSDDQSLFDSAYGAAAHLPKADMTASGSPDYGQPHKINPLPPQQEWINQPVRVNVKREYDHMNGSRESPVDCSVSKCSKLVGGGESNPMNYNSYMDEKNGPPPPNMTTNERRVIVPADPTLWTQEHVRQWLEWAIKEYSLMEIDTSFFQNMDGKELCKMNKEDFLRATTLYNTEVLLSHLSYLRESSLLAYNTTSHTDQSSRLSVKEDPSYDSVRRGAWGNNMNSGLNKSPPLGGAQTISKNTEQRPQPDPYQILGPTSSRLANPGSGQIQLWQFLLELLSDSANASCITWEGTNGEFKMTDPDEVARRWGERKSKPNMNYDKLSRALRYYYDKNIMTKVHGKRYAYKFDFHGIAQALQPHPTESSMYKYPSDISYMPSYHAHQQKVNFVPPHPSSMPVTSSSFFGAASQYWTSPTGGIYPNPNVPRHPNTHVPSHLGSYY
Method in brief: (§1)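 Human transcription factors were made in yeast as GST fusions, captured on glutathione beads and barcoded with DNA. With a tag-only sample included, the pool was incubated with 200 nmole of a random double-stranded 16-mer DNA library in Tris/NaCl/DTT/glycerol buffer at room temperature for 30 min, then crosslinked with 0.1% formaldehyde after washing, ligated by proximity, amplified and sequenced. For binding signal, each hexamer's read frequency for a factor is divided by its frequency for the tag-only sample.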

ELK1 = biological target: T2, ELK1 (Homo sapiens, UniProt P19419 1-428); details: protein: recombinant; tags: N-terminal GST; dsDNA, one strand shown
T2 sequence: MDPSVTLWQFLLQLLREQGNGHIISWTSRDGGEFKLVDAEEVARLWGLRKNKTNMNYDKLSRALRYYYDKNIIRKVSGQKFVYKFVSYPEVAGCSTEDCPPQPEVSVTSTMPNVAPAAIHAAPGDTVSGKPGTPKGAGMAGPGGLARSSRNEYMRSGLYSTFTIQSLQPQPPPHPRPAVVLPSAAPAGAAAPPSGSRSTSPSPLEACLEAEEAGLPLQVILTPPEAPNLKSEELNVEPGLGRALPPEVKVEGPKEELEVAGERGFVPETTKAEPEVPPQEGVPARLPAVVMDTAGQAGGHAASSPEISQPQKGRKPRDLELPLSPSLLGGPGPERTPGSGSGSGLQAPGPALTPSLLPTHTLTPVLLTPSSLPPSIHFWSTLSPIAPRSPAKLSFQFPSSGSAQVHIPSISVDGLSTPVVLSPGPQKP
Method in brief: as §1

GABPA = biological target: T3, GABPA (Homo sapiens, UniProt Q06546 1-454); details: protein: recombinant; tags: N-terminal GST; dsDNA, one strand shown
T3 sequence: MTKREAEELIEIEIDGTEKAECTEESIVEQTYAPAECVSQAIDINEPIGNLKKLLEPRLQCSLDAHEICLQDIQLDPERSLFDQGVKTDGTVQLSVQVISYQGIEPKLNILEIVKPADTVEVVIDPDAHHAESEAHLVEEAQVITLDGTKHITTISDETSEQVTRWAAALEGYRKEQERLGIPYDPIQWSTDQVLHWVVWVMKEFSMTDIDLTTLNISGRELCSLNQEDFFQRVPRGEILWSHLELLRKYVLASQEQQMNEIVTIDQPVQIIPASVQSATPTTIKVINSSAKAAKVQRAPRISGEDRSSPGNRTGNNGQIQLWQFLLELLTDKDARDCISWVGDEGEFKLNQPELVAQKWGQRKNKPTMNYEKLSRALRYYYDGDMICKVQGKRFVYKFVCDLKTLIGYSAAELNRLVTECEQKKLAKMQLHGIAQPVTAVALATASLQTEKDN
Method in brief: as §1

ERG = biological target: T4, ERG (Homo sapiens, UniProt P11308 1-479); details: protein: recombinant; tags: N-terminal GST; dsDNA, one strand shown
T4 sequence: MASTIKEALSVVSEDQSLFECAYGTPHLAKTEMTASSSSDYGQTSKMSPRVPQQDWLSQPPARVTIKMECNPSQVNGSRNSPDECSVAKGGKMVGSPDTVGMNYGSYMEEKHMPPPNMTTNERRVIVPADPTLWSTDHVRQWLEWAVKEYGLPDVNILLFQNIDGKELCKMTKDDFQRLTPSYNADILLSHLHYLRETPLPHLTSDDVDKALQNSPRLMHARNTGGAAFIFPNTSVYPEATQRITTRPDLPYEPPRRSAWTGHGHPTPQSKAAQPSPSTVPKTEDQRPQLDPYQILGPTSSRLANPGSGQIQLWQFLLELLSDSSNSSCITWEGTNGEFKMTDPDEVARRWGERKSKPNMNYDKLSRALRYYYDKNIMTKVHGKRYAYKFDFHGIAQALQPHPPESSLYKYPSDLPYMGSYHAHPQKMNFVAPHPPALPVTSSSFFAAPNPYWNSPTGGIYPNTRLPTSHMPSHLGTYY
Method in brief: as §1

ELF1 = ELF1 (Homo sapiens, UniProt P32519 1-619); details: protein: recombinant; tags: N-terminal GST; dsDNA, one strand shown
Method in brief: as §1

EHF = biological target: T5, EHF (Homo sapiens, UniProt Q9NZC4 1-300); details: protein: recombinant; tags: N-terminal GST; dsDNA, one strand shown
T5 sequence: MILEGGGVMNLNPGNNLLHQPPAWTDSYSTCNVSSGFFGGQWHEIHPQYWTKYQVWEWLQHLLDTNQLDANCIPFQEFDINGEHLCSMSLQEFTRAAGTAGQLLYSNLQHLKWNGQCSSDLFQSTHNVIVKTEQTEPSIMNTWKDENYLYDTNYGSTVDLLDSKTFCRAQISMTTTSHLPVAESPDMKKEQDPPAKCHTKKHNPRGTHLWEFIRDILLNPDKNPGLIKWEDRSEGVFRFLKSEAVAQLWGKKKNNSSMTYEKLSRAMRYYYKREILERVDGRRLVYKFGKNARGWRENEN
Method in brief: as §1

SPI1 = SPI1 (Homo sapiens, UniProt P17947 1-270); details: protein: recombinant; tags: N-terminal GST; dsDNA, one strand shown
Method in brief: as §1

SPIB = SPIB (Homo sapiens, UniProt Q01892 1-262); details: protein: recombinant; tags: N-terminal GST; dsDNA, one strand shown
Method in brief: as §1

ELK3 = biological target: T6, ELK3 (Homo sapiens, UniProt P41970 1-407); details: protein: recombinant; tags: N-terminal GST; dsDNA, one strand shown
T6 sequence: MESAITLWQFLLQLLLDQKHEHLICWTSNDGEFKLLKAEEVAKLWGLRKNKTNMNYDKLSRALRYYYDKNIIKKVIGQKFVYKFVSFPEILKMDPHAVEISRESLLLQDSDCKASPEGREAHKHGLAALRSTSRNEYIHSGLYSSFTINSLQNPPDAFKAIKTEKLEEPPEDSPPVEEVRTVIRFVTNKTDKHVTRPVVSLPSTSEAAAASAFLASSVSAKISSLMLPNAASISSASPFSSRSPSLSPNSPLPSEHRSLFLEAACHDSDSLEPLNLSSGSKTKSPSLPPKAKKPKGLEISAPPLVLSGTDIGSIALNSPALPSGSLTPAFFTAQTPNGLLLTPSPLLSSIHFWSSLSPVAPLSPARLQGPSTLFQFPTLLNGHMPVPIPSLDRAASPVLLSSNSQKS
Method in brief: as §1

FEV = biological target: T7, FEV (Homo sapiens, UniProt Q99581 1-238); details: protein: recombinant; tags: N-terminal GST; dsDNA, one strand shown
T7 sequence: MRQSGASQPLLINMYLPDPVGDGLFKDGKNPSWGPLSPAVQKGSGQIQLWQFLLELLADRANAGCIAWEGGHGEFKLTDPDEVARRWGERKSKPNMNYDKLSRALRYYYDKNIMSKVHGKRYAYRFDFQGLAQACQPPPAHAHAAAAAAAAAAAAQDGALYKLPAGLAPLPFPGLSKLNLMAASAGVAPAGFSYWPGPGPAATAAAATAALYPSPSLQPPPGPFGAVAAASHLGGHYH
Method in brief: as §1

ETV5 = ETV5 (Homo sapiens, UniProt P41161 1-510); details: protein: recombinant; tags: N-terminal GST; dsDNA, one strand shown
Method in brief: as §1

HSF1 = HSF1 (Homo sapiens, UniProt Q00613 1-529); details: protein: recombinant; tags: N-terminal GST; chain copies: 3; dsDNA, one strand shown
Method in brief: as §1

SPIC = biological target: T8, SPIC (Homo sapiens, UniProt Q8N5J4 1-248); details: protein: recombinant; tags: N-terminal GST; dsDNA, one strand shown
T8 sequence: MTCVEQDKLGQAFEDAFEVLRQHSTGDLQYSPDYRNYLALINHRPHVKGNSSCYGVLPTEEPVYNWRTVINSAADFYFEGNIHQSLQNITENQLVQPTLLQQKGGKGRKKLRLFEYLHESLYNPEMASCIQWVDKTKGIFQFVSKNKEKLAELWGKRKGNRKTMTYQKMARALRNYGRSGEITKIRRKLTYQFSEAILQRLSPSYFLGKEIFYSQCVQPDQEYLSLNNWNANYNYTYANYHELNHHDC
Method in brief: as §1

ELF4 = ELF4 (Homo sapiens, UniProt Q99607 1-663); details: protein: recombinant; tags: N-terminal GST; dsDNA, one strand shown
Method in brief: as §1

ELK4 = biological target: T9, ELK4 (Homo sapiens, UniProt P28324-2 1-405); details: protein: recombinant; tags: N-terminal GST; dsDNA, one strand shown
T9 sequence: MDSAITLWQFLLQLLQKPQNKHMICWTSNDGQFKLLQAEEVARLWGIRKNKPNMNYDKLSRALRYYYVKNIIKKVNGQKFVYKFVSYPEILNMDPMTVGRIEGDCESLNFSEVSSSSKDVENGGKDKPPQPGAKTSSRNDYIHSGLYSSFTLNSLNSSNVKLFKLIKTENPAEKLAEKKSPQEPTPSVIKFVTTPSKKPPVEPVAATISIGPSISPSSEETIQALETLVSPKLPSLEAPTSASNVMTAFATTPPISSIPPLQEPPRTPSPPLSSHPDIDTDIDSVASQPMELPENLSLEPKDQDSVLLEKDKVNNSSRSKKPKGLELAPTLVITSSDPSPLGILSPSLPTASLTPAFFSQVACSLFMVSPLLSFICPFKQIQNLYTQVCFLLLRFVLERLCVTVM
Method in brief: as §1

ETV2 = biological target: T10, ETV2 (Homo sapiens, UniProt O00321 1-342); details: protein: recombinant; tags: N-terminal GST; dsDNA, one strand shown
T10 sequence: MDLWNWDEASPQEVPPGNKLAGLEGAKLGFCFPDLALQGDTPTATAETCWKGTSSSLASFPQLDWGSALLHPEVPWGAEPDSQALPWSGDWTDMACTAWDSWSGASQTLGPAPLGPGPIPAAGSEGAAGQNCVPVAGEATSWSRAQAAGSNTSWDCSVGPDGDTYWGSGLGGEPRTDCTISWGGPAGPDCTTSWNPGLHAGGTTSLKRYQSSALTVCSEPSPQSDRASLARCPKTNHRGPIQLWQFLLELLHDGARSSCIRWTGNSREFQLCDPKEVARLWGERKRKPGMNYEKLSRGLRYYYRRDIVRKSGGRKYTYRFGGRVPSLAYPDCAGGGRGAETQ
Method in brief: as §1

ELF3 = biological target: T11, ELF3 (Homo sapiens, UniProt P78545 1-371); details: protein: recombinant; tags: N-terminal GST; dsDNA, one strand shown
T11 sequence: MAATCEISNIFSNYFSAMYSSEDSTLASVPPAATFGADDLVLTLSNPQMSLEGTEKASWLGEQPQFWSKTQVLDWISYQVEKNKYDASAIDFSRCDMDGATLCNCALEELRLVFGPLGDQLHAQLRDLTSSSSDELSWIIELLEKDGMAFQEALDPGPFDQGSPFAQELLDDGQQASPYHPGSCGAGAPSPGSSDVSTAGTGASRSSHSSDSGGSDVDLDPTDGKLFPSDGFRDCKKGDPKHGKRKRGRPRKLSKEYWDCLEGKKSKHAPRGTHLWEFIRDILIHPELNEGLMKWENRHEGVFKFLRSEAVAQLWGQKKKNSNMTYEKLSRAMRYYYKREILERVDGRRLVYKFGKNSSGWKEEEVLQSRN
Method in brief: as §1

CRX = CRX (Homo sapiens, UniProt O43186 1-299); details: protein: recombinant; tags: N-terminal GST; dsDNA, one strand shown
Method in brief: as §1

ETV1 = ETV1 (Homo sapiens, UniProt P50549 1-477); details: protein: recombinant; tags: N-terminal GST; dsDNA, one strand shown
Method in brief: as §1

Chain of ELF1 (P32519 whole entry): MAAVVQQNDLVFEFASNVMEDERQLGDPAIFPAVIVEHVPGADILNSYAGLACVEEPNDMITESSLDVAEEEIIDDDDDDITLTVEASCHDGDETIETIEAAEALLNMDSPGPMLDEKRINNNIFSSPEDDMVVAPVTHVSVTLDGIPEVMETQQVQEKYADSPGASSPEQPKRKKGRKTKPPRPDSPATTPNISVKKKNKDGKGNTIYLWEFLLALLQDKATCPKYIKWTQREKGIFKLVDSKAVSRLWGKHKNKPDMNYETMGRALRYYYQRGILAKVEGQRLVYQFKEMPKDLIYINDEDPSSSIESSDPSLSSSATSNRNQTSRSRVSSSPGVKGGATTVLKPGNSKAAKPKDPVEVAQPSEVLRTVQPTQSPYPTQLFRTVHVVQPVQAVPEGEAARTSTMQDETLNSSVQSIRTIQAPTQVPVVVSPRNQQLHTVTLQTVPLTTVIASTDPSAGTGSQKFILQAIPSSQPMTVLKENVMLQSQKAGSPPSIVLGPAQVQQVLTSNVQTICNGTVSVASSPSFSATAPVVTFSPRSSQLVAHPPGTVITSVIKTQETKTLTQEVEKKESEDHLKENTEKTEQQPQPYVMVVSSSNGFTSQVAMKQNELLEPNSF
Chain of HSF1 (Q00613 whole entry): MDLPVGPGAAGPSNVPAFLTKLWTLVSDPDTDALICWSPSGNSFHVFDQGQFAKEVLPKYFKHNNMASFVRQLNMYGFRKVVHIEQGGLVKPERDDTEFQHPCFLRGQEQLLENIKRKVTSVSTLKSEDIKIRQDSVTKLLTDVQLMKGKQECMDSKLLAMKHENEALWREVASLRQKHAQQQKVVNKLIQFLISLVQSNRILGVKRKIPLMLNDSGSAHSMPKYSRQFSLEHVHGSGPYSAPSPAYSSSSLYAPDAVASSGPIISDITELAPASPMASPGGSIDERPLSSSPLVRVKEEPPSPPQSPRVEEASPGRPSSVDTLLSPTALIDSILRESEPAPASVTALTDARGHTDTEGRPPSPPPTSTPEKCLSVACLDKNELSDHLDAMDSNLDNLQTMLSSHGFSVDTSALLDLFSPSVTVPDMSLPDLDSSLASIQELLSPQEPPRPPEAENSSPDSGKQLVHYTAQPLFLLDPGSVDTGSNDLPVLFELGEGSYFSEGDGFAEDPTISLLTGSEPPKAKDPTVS
Chain of CRX (O43186 whole entry): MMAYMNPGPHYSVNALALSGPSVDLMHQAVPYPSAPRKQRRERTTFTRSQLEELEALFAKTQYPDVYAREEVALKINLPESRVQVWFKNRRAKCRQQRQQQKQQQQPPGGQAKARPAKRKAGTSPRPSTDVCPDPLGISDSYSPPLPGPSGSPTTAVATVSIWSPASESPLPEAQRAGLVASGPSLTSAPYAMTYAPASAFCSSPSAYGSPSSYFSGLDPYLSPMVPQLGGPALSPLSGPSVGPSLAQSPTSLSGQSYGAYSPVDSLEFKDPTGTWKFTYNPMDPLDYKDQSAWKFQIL
Chain of ETV1 (P50549 whole entry): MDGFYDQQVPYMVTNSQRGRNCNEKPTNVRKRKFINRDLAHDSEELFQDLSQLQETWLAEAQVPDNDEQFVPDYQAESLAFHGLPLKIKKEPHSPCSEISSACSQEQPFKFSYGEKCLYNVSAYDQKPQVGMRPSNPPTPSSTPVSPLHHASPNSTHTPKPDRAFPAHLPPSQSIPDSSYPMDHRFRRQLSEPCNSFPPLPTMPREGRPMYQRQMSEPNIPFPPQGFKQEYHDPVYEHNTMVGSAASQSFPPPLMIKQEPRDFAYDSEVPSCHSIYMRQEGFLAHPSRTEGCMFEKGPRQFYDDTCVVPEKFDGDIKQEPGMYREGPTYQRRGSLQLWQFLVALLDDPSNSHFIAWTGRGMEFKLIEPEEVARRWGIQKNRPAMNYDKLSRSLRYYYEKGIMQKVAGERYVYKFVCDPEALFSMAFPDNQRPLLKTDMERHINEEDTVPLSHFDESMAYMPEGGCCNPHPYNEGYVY
Chain of ETV5 (P41161 whole entry): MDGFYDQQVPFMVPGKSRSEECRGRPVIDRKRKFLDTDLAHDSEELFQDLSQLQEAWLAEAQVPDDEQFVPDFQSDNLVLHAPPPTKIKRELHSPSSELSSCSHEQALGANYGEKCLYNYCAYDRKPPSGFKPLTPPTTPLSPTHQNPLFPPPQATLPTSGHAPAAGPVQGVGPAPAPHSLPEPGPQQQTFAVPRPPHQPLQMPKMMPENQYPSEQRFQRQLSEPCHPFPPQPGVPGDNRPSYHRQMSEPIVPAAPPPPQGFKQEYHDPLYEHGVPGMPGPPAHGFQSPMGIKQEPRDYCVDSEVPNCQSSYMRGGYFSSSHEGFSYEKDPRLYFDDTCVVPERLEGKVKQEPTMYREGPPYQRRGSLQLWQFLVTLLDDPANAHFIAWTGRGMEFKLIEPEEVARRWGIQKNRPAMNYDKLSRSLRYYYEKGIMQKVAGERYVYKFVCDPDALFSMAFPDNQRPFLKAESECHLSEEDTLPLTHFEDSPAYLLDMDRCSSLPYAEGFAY
Chain of SPIB (Q01892 whole entry): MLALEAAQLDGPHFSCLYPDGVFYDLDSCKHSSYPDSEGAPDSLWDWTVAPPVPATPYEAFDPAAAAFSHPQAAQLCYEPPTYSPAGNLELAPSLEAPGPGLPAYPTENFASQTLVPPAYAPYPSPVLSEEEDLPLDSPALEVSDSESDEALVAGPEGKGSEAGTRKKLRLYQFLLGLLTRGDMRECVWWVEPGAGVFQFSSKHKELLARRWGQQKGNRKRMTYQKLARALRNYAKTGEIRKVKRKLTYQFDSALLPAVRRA
Chain of ELF4 (Q99607 whole entry): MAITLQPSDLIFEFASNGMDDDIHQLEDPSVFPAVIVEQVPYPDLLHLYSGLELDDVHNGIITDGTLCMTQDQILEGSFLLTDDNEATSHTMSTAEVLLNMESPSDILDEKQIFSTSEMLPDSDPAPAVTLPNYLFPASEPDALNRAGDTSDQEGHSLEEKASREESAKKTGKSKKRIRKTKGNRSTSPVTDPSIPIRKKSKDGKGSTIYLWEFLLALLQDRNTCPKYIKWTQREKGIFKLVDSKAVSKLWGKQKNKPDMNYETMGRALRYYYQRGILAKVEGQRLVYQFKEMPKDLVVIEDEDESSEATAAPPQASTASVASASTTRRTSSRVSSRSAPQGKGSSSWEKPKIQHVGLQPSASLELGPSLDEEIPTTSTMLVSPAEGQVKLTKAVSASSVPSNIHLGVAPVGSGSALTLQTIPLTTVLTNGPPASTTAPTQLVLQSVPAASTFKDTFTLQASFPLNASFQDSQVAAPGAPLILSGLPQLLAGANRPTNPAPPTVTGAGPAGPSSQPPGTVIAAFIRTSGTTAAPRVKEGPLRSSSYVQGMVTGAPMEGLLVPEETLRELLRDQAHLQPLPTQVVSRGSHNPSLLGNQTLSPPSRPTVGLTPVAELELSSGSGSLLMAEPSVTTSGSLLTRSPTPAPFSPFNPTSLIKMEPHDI

AATGGC
binding signal (FLI1): 1.32 fold enrichment (6-mer frequency, TF over GST control)
binding signal (ELK1): 1.33 fold enrichment (6-mer frequency, TF over GST control)
binding signal (GABPA): 1.37 fold enrichment (6-mer frequency, TF over GST control)
binding signal (ERG): 1.43 fold enrichment (6-mer frequency, TF over GST control)
binding signal (ELF1): 1.39 fold enrichment (6-mer frequency, TF over GST control)
binding signal (EHF): 1.5 fold enrichment (6-mer frequency, TF over GST control)
binding signal (SPI1): 1.39 fold enrichment (6-mer frequency, TF over GST control)
binding signal (SPIB): 1.37 fold enrichment (6-mer frequency, TF over GST control)
binding signal (ELK3): 1.26 fold enrichment (6-mer frequency, TF over GST control)
binding signal (FEV): 1.52 fold enrichment (6-mer frequency, TF over GST control)
binding signal (ETV5): 1.42 fold enrichment (6-mer frequency, TF over GST control)
binding signal (HSF1): 1.28 fold enrichment (6-mer frequency, TF over GST control)
binding signal (SPIC): 1.61 fold enrichment (6-mer frequency, TF over GST control)
binding signal (ELF4): 1.29 fold enrichment (6-mer frequency, TF over GST control)
binding signal (ELK4): 1.52 fold enrichment (6-mer frequency, TF over GST control)
binding signal (ETV2): 1.26 fold enrichment (6-mer frequency, TF over GST control)
binding signal (ELF3): 1.55 fold enrichment (6-mer frequency, TF over GST control)
binding signal (CRX): 1.26 fold enrichment (6-mer frequency, TF over GST control)
binding signal (ETV1): 1.44 fold enrichment (6-mer frequency, TF over GST control)
